Assay outcomes deposited in PubChem BioAssay by National Center for Advancing Translational Sciences (NCATS).
A selection: hits, their analogues and other compounds. The true share with any hit is near 1.8%.
Vif-A3G inh = blocks the Vif interaction with human APOBEC3G; HeLa A3G-eYFP + Vif (tagged APOBEC3G with the HIV-1 protein that degrades it), YFP fluorescence, overnight; Potency, µM (doses to about 46.1 µM), without a hit: top-dose activity, negative = active, usual class: inhibitors; actives 0.076% (n = 410,000); AID 602310; further: on the % scale 0 is the no-effect control and ±100 the full control effect; nearly all actives have a fitted effect of over 60% in size
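Read-out is eYFP fluorescence (Ex 488/Em 500-530) from Vif-expressing HeLa A3G-eYFP cells; more signal means A3G escaped Vif-mediated degradation. Cells plated overnight, compound pinned in, incubated overnight at 37 deg C.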
TrxR1 inh = rat TrxR1 inhibition; Potency, µM (top dose mostly 114 µM), inactives show top-dose activity change, negative = inhibition, hits mostly inhibitors; AID 588453; O89049; recombinant rTrxR1, NADPH fluorescence consumption, selenite substrate; actives 1% (n = 390,000); further: on the % scale 0 is the no-effect control and ±100 the full control effect; nearly all actives have a fitted effect of over 65% in size
Target sequence (O89049 whole entry, looked up): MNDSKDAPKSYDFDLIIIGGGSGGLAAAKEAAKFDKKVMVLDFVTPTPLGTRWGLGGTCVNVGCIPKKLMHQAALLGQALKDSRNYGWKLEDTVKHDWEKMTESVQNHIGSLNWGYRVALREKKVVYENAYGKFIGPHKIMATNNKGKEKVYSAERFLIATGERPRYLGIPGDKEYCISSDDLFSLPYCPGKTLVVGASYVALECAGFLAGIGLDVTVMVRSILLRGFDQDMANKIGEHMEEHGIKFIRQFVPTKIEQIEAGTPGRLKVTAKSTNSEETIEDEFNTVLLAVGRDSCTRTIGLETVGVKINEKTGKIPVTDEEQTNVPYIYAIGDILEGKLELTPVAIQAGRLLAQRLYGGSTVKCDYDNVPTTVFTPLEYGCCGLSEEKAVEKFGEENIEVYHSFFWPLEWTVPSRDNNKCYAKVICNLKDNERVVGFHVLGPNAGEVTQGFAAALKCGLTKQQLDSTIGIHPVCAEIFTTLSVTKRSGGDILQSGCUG
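Rat TrxR1 (90 nM in the dispensed reagent) was pre-reduced with 400 uM NADPH for 5 min at room temperature, then incubated with compound for 15 min. After 400 uM selenite was added, NADPH fluorescence (Ex 340/Em 450 nm) was followed for 8 min.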
VDR inhibitor = blocks the human vitamin D receptor. Potency, µM, for inactives: max response, negative = inhibition, hits mostly inhibitors. VDR-SRC2-3 peptide fluorescence polarization, 2 h. P11473. actives 0.93% (n = 400,000); further: on the % scale 0 is the no-effect control and ±100 the full control effect
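FP read-out; VDR + SRC2-3 coactivator peptide; 23 nl compound by pintool; 2 h RT incubation; reagents held at 4 deg C, protected from light.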
TrxR1 substrate = substrates of rat thioredoxin reductase 1; purified TrxR1 substrate turnover, NADPH consumption readout; Potency, µM (titrated, usually from 114 µM), without a hit: at the top dose activity change, negative = substrate turnover; actives 0.01% (n = 390,000); AID 588456; further: on the % scale 0 is the no-effect control and ±100 the full control effect; nearly all actives have a fitted effect of over 50% in size
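Rat TrxR1, dispensed at 90 nM, was prereduced with 400 uM NADPH (final) for 5 min at ~22 deg C, then incubated with compound 15 min before 400 uM selenite. A first-read NADPH fluorescence drop versus no-compound background flagged substrates.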
Vif-APOBEC3F blk = inhibitors of Vif-A3F interaction. AID 602313. actives 0.2% (n = 390,000). Potency, µM (doses to about 46.1 µM), for the others: top-dose activity, negative = active. HeLa A3F-eYFP + Vif (tagged APOBEC3F with the HIV-1 protein that degrades it), YFP fluorescence increase; further: % of control where 0% means no effect; nearly all actives have a fitted effect of over 65% in size
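HeLa cells stably expressing A3F-eYFP plus Vif, plated and incubated overnight at 37 deg C, then exposed to compounds overnight at 37 deg C. Blocked degradation read as raised yellow fluorescence (Ex 488/Em 500-530).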
* hit, by the source's call; i = inactive; ? = inconclusive; nt = not tested or not shown; ! = a repeat was not active; [ ] = dose if it differs, or a comment. The call rests on the fitted dose curve; in most records, active means well fitted curve in the direction sought with a large enough effect; inconclusive means small, poorly fitted or top-dose-only effect, or another doubt; inactive means no such curve, though single readings can be large; an effect the other way counts as inactive or inconclusive. Potency means the concentration at half of the fitted maximal effect.

SMILES | Vif-A3G inh | TrxR1 inh | VDR inhibitor | TrxR1 substrate | Vif-APOBEC3F blk
COc1cc(/C=C/C(=O)OCC(=O)NCc2ccco2)ccc1O | ? | 50µM* | -14% | -2% | -18%
C=C1C=C(C(F)F)n2ncc(C(=O)NCc3ccc(OC)cc3)c2N1 | -2% | -12% | nt | -7% | nt
CCCCC/C=C\C/C=C\CCCCCCCC(=O)O | nt | nt | -14% | nt | nt
COc1ccc(NC(=O)Cn2ncc(Cl)c(Cl)c2=O)cc1S(=O)(=O)N1CCOCC1 | ? | 28µM* | -6% | -3% | ?
Cc1cc(C)c2sc(N(CCN(C)C)C(=O)CCS(=O)(=O)c3ccccc3)nc2c1 | -5% | ? | -18% | -1% | -16%
S=C(c1ccc(-c2cc(Cl)ccc2Cl)o1)N1CCCCC1 | -6% | -18% | -17% | -6% | -2%
Cc1ccc(S(=O)(=O)SCCCSS(=O)(=O)c2ccc(C)cc2)cc1 | 0% | -11%[11.4 µM] | 50µM* | 16%[57.1 µM] | 9%
Cc1ccc(OCCNc2ccc(C(F)(F)F)cc2[N+](=O)[O-])cc1 | 0% | 7%[57.1 µM] | -1% | -6%[57.1 µM] | -21%
O=C(Cc1ccc(OCCc2ccccc2)cc1)NO | 0% | 19% | nt | 11%[0.0914 µM] | nt
Cc1cc(C)c(S(=O)(=O)/N=C2/C=C(Sc3ncn[nH]3)C(=O)c3ccccc32)cc1C | ? | ? | ? | 14µM* | 7.1µM*
COc1ccc(/C=N/NC(=O)c2[nH]nc3c2CCc2ccccc2-3)cc1OC | 3.2µM* | 16% | 11% | 32% | -4%
Cc1cccc(CCNC(=O)C2CCC(CNS(=O)(=O)c3c(C)cc(C)cc3C)CC2)c1 (centres undefined) | 6% | 4%[57.1 µM] | 1% | -11%[57.1 µM] | 1%
CN(CC(=O)Nc1ccccc1C(F)(F)F)Cc1c(O)ccc2ccccc12 | -8% | ? | ? | 7%[57.1 µM] | 18%
C=CCSSSCC=C | nt | nt | 25µM* | nt | nt
Cc1cc(C)c2cc(CN(Cc3ccc4c(c3)OCO4)Cc3nnnn3Cc3ccco3)c(=O)[nH]c2c1 | -1% | -2% | 14% | 7% | 1%
O=C(c1ccco1)N1CCN(CC(=O)N2CCCc3c2c(=O)oc2ccc(O)cc32)CC1 | 4% | 16µM* | 13% | -9%[57.1 µM] | -2%
CC(C)(C)C(=O)Nc1nc(=S)ss1 | 1% | ? | ? | -14% | 3%
CC(=O)N1N=C(c2c(-c3ccccc3)c3cc(Br)ccc3[nH]c2=O)CC1c1ccco1 (centres undefined) | -4% | 50µM* | 79µM* | 5% | -16%
CC(C)(C)c1nnc(NC(=O)c2ccc3c(c2)OCO3)s1 | -1% | -10%[57.1 µM] | 79µM* | 8%[0.0914 µM] | 8%
Cc1cccc(C2NC(=O)c3c(sc(C)c3C)N2)c1O (centres undefined) | -2% | 4% | -2% | 8% | -6%
Cc1ccc(S(=O)(=O)N/N=C2/CC(=O)CC(C)(C)C2)cc1[N+](=O)[O-] | 0% | 40µM* | -6% | -3% | ?
O=C(/C=C/c1ccccc1Cl)Nc1ccncc1 | -3% | -1% | 4% | -6% | nt
O=c1oc2cc(O)ccc2s1 | -14% | 41% | 28µM*! | 3% | ?
CSc1ccc(/C=C2/C(C)=C(CC(=O)O)c3cc(F)ccc32)cc1 | nt | nt | 45µM* | nt | nt
Cc1ccc(C)c(CN2C(=O)C3(c4ccccc42)N(c2ccc(Cl)cc2)C(=O)CS3(=O)=O)c1 (centres undefined) | 0% | 24% | 3% | -4% | -1%
SMILES | Vif-A3G inh | TrxR1 inh | VDR inhibitor | TrxR1 substrate | Vif-APOBEC3F blk
COc1cccc2cc(S(=O)(=O)c3ccccc3)c(=Nc3ccc4c(c3)OCCO4)oc12 | 1% | 20% | -16% | 5% | -22%
COc1ccc(C(=O)N2CCC3(CC2)CCN(c2ccccc2)CC3)cc1 | nt | nt | -17% | nt | nt
c1ccc(N/N=C(\Cc2nc3ccccc3[nH]2)c2ccccc2)cc1 | -16% | -18% | ? | -9% | 5%
O=C(O)CCCN1C(=O)/C(=C\c2ccc(-c3nc4ccccc4s3)o2)SC1=S | -5% | 50µM* | ? | -8% | 2%
CCCC[C@H](NC(=O)[C@H](CO)NC(=O)[C@H](Cc1ccc(O)cc1)NC(=O)[C@H](CO)NC(C)=O)C(=O)N[C@@H](CCC(=O)O)C(=O)N[C@@H](Cc1cnc[nH]1)C(=O)N[C@H](Cc1ccccc1)C(=O)N[C@@H](CCCNC(=N)N)C(=O)N[C@@H](Cc1c[nH]c2ccccc12)C(=O)NCC(=O)N[C@@H](CCCCN)C(=O)N1CCC[C@H]1C(=O)N[C@H](C(N)=O)C(C)C | nt | nt | 1% | nt | nt
Cc1coc2c1C(=O)C(=O)c1c-2ccc2c1CCCC2(C)C | -1% | ? | 28µM* | -5%[57.1 µM] | -8%
O=C(Nc1ccccc1)c1ccc(-n2nncc2-c2ccccc2)cc1 | 0% | 14% | 61% | 0% | nt
COc1cc(/C=C2/SC(=O)N(Cc3ccccc3Cl)C2=O)ccc1OCc1ccncc1 | 0% | 2% | 89µM* | -6% | -8%
C[N+](C)(C)CCC(=O)c1cccc2ccccc12 | nt | ? | 2µM* | nt | nt
COc1ccc(-c2nc(=S)[nH][nH]2)cc1OC | -1% | ? | -20% | 4% | -1%
O=C(CCS(=O)(=O)c1nc(-c2cccs2)cc(C(F)(F)F)n1)Nc1ccc(OC(F)(F)F)cc1 | -4% | -3% | 14µM* | 6% | -3%
CC(=O)c1ccc(OCCCN2CCCCC2)cc1 | 0% | 15% | 15% | 4% | 5%
O=S(=O)(NCCc1cn2ccsc2n1)c1ccc(Cl)cc1 | -1% | ? | 1% | -7%[57.1 µM] | -4%
CCCCc1cc(=O)oc2c(CN3CCN(C)CC3)c(O)ccc12 | -6% | ? | -5% | i | -1%
CCOC(=O)Cc1csc(NC(=O)/C=C/c2ccco2)n1 | 2% | 79µM* | -19% | -3% | 3%
O=C(NCCCN1CCOCC1)c1cc(-c2cccs2)on1 | 1% | 16µM* | 19% | -4%[57.1 µM] | -15%
Cc1sc2cc3c(c(C(=O)c4ccccc4)[n+]2c1C)-c1cccc2cccc-3c12 | -9% | 14%[57.1 µM] | 8% | 8%[57.1 µM] | 17%
COc1ccccc1NC(=O)CCCCC(=O)Nc1ccccc1OC | -4% | 29%[57.1 µM] | -13% | 12%[57.1 µM] | -4%
COc1ccc(N2CCN(C(=O)c3nn(-c4ccc(C)cc4)c(=O)n(C)c3=O)CC2)cc1 | 3% | 18%[57.1 µM] | 11% | -1%[57.1 µM] | -2%
Clc1nssc1=Nc1ccccc1 | 1% | -64% | 45µM* | -12% | ?
Cc1ccc(-n2c(N)c(C(=O)N3CCN(C)CC3)sc2=S)cc1 | 3% | -16% | 25µM* | -13% | -2%
CN1CCC(OC(=O)c2cc3cc(Cl)cc(Cl)c3oc2=O)CC1 | 11µM* | -16% | -1% | 6% | 4%
COc1cccc(-c2ccc3ncnc(Nc4ccccc4)c3c2)c1 | nt | nt | -16% | nt | nt
CNc1ccc(Br)cc(C(=O)/C=C/c2cccc(OC)c2OC)c1=O | -6% | -7% | -2% | -7% | -1%
